PLAP activator – PLAP enzyme activators, biochemical, luminescence, HTS; purified PLAP enzyme, luminescent substrate read-out; stronger effect = higher value; activation fold at 20 µM; Alkaline phosphatase, placental type (Homo sapiens), P05187; 96,000 compounds, 1.2% hits; AID 696, 2007; in the data active = activation fold above about 2
Target sequence (P05187 whole entry, looked up): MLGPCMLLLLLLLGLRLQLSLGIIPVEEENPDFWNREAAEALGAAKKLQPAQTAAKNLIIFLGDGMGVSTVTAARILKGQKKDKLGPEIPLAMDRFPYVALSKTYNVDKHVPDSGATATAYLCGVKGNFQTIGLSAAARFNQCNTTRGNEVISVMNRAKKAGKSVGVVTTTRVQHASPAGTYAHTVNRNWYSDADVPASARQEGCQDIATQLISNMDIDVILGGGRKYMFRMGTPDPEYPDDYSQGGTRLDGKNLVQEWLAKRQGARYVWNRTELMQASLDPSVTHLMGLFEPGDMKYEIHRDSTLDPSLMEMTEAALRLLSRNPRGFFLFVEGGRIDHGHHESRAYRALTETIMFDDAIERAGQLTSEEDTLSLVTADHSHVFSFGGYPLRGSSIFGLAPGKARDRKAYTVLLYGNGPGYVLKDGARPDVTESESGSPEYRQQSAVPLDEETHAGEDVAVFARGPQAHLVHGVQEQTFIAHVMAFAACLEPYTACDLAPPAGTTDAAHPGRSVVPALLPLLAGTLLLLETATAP
CYP2C9 inhib – blockers of cytochrome P450 2C9 activity – biochemical, luminescence, ADME assay, primary screen | P11712 | CYP2C9 Supersomes, luciferin-H conversion | inhibition, % at 5 µM | 96,000 compounds, 20% hits | AID 777, 2007;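 active = blocking of liver enzyme CYP2C9 beyond about 50% at 5 µM, limit read from the data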
CYP2C19 activ – human CYP2C19 activators, primary screen, biochemical, luminescence; Cytochrome P450 2C19 (Homo sapiens), P33261; recombinant CYP2C19, luciferin-H EGE luminescence; stronger effect = higher value; 0 = fully inhibited enzyme, 1 = untreated enzyme; activation factor at 5 µM; 96,000 tested, under 10 active; AID 1025, 2008;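 active = activation factor of at least 2 at 5 µM in the primary screen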;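 also: 0 = wells with 2.5 mM tranylcypromine and 1 = vehicle-only wells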
CYP2C19 inh – blockers of cytochrome P450 2C19 activity – biochemical, luminescence, ADME assay, primary screen; CYP2C19 Supersomes, luciferin-H EGE luminescence, 30 min; inhibition, % at 5 µM; 96,000 compounds, 21% hits; P33261; AID 778, 2007;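 active = CYP2C19 inhibition above a set limit at 5 µM in the primary screen, cut at about 50% in these data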;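 also: plate controls were negative control wells for no effect and 2.5 mM tranylcypromine positive control for full effect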
CYP2C9 activ – human CYP2C9 activators, primary screen, biochemical, luminescence; 96,000 compounds, 1.4% hits; AID 1024, 2008; activation factor at 5 µM; recombinant CYP2C9, luciferin-H conversion; stronger effect = higher value; factor 1 = untreated enzyme, 0 = blocked; Cytochrome P450 2C9 (Homo sapiens), P11712;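 active = activation factor of 2 or more for CYP2C9 at a 5 µM dose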;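 also: 0 = sulfaphenazole-blocked wells and 1 = vehicle-only wells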
* marks the source's active call; other numbers are inactive results. In the library only some 31% were active in any assay of this set; here they are far more common.

Cc1noc(C)c1C(=O)NCCC1=CCCCC1 was read as PLAP activator 1.2, CYP2C9 inhib 31.3, CYP2C19 activ 0.5, CYP2C19 inh 45.5 and CYP2C9 activ 0.7.
`O=C(Oc1ccc2cccc(OC(=O)N3CCOCC3)c2c1)N1CCOCC1` gave PLAP activator 1, CYP2C9 inhib 12.9, CYP2C19 activ 1, CYP2C19 inh 1.4 and CYP2C9 activ 0.9.
Screening CCSC(C)CC1C/C(=N/O)c2c(CC)noc2C1 (configuration not stated) returned PLAP activator 0.8, CYP2C9 inhib 93.5*, CYP2C19 activ 0.1, CYP2C19 inh 90.0* and CYP2C9 activ 0.1.
CCOc1ccc(S(=O)(=O)n2nnc3ccccc32)cc1C(C)C was read as PLAP activator 1.2, CYP2C9 inhib 7.6, CYP2C19 activ 1, CYP2C19 inh 0.7 and CYP2C9 activ 0.9.
Screening COc1ccc(/C=N/NS(=O)(=O)c2ccc(C)cc2)cc1OC(=O)c1ccc(C)cc1 returned PLAP activator 1.9, CYP2C9 inhib 88.1*, CYP2C19 activ 1, CYP2C19 inh 4.4 and CYP2C9 activ 0.1.
`CCCCSc1nc(C)c(C(C)=O)cc1C#N` gave PLAP activator 1, CYP2C9 inhib 29.1, CYP2C19 activ 0.7, CYP2C19 inh 34.6 and CYP2C9 activ 0.7.
For CCc1ccc2c(c1)cc(CN(C(=S)Nc1ccc(Cl)cc1)C1CC1)c1nnnn12 the results were PLAP activator 1.1, CYP2C9 inhib 78.5*, CYP2C19 activ 0.9, CYP2C19 inh 7.8 and CYP2C9 activ 0.2.
For O=C1c2ccccc2C(=O)N1CCC1=CCCCC1 the results were PLAP activator 1, CYP2C9 inhib 19.5, CYP2C19 activ 0.4, CYP2C19 inh 61.3* and CYP2C9 activ 0.8.
O=C(O)C1C2CCC(C2)C1C(=O)NCCCn1ccnc1 (configuration not stated) was read as PLAP activator 1, CYP2C9 inhib 52.2*, CYP2C19 activ 0.2, CYP2C19 inh 79.2* and CYP2C9 activ 0.5.
Screening CCOC(=O)C(NC(C)=O)(OCc1ccc(F)cc1)C(F)(F)F (configuration not stated) returned PLAP activator 0.9, CYP2C9 inhib 9.0, CYP2C19 activ 0.4, CYP2C19 inh 55.3* and CYP2C9 activ 0.9.
Cc1ccccc1C(=O)c1c[nH]c(C(=O)NCc2ccco2)c1 was read as PLAP activator 1, CYP2C9 inhib 12.3, CYP2C19 activ 0.9, CYP2C19 inh 7.2 and CYP2C9 activ 0.9.
For O=C(O)CNC1=NCCCCC1 the results were PLAP activator 1.1, CYP2C9 inhib -15.0, CYP2C19 activ 1.2, CYP2C19 inh -15.7 and CYP2C9 activ 1.1.
For O=C(Cn1c(=O)sc2ccccc21)Nc1ccccc1C(=O)O the results were PLAP activator 1, CYP2C9 inhib 85.0*, CYP2C19 activ 1.1, CYP2C19 inh -12.6 and CYP2C9 activ 0.2.
Screening CCC(=O)c1cccc2c1N=CC1=C(CC(C)(C)CC1=O)N2 returned PLAP activator 0.9, CYP2C9 inhib 54.7*, CYP2C19 activ 0.7, CYP2C19 inh 27.4 and CYP2C9 activ 0.5.
Screening CC1CCCN(CC(=O)Nc2ccc(S(=O)(=O)NC3CCCCC3)cc2)C1 (configuration not stated) returned PLAP activator 1.6, CYP2C9 inhib 52.1*, CYP2C19 activ 0.2, CYP2C19 inh 78.3* and CYP2C9 activ 0.5.
For COCCCNC(=O)c1c(NC(=O)C2COc3ccccc3O2)sc2c1CCCC2 (configuration not stated) the results were PLAP activator 0.8, CYP2C9 inhib 91.8*, CYP2C19 activ 0.2, CYP2C19 inh 82.4* and CYP2C9 activ 0.1.
CCOC(=O)C1CCN(c2c(NCCN3CCN(c4ccccc4)CC3)c(=O)c2=O)CC1 was read as PLAP activator 1.1, CYP2C9 inhib -4.2, CYP2C19 activ 1, CYP2C19 inh -1.4 and CYP2C9 activ 1.
N#Cc1c(-c2ccco2)nc(SCC(=O)Nc2cccc(Cl)c2)[nH]c1=O was read as PLAP activator 1.3, CYP2C9 inhib 99.0*, CYP2C19 activ 0.4, CYP2C19 inh 60.5* and CYP2C9 activ 0.
`CCC(C)c1cc(S(=O)(=O)N2CCOCC2)ccc1OC` (configuration not stated) gave PLAP activator 1.4, CYP2C9 inhib -29.4, CYP2C19 activ 0.3, CYP2C19 inh 69.1* and CYP2C9 activ 1.3.
`COc1ccc(/C=N/n2c(SC)nnc(C(C)(C)C)c2=O)c(OC)c1` gave PLAP activator 1.1, CYP2C9 inhib 0.3, CYP2C19 activ 0.9, CYP2C19 inh 5.1 and CYP2C9 activ 1.
Screening CCC(C)N(C(=O)COC(=O)c1[nH]c(C)c(C(C)=O)c1C)C1CCS(=O)(=O)C1 (configuration not stated) returned PLAP activator 1.1, CYP2C9 inhib -9.9, CYP2C19 activ 1.1, CYP2C19 inh -9.1 and CYP2C9 activ 1.1.
For Cc1ccc(NC(=S)NCCN2CCOCC2)cc1C the results were PLAP activator 1, CYP2C9 inhib 12.5, CYP2C19 activ 0.5, CYP2C19 inh 48.2 and CYP2C9 activ 0.9.
For O=C(CN(CCc1ccccc1)C(=O)CNS(=O)(=O)c1ccc(F)cc1)NCc1ccco1 the results were PLAP activator 1.5, CYP2C9 inhib 46.1, CYP2C19 activ 0.3, CYP2C19 inh 72.8* and CYP2C9 activ 0.5.
CCN(C(=O)CCN1C(=O)c2ccccc2C1=O)C1CCCCC1 was read as PLAP activator 1.2, CYP2C9 inhib -44.8, CYP2C19 activ 0.2, CYP2C19 inh 77.5* and CYP2C9 activ 1.4.
Screening CCOc1cc(OCC)cc(C(=O)Nc2cccnc2)c1 returned PLAP activator 0.8, CYP2C9 inhib 22.8, CYP2C19 activ 1.1, CYP2C19 inh -6.7 and CYP2C9 activ 0.8.
For COc1ccc(CNC(=O)CSc2nnnn2-c2ccccc2)cc1 the results were PLAP activator 0.7, CYP2C9 inhib 72.8*, CYP2C19 activ 0.1, CYP2C19 inh 89.2* and CYP2C9 activ 0.3.
CCOC(=O)N1CCN(C(=O)CSc2nnc(-c3cc(OC)cc(OC)c3)o2)CC1 was read as PLAP activator 1.3, CYP2C9 inhib 28.8, CYP2C19 activ 0.7, CYP2C19 inh 29.6 and CYP2C9 activ 0.7.
For CC(Cc1ccccc1)NC(=O)C1CCCNC1=O (configuration not stated) the results were PLAP activator 0.9, CYP2C9 inhib 0.6, CYP2C19 activ 1, CYP2C19 inh -4.2 and CYP2C9 activ 1.
`CC(Sc1nnc(NC(=O)c2cc3ccccc3oc2=O)s1)c1ccccc1` (configuration not stated) gave PLAP activator 1.2, CYP2C9 inhib 28.8, CYP2C19 activ 0.8, CYP2C19 inh 18.9 and CYP2C9 activ 0.7.

Screens deposited in PubChem by Sanford-Burnham Center for Chemical Genomics.
